# Laboratory results taken from the supplement of paper PMC8728848.
# This excerpt belongs to a sample that is enriched for the strongest signals.
# B1: BabA (Helicobacter pylori), O52269_HELPY (protein)
# chain: AEDDGFYMSAGYQIGEAAQMVKNTKGIQELSDNYENLSNLLTRYSTLNTLIKLSADPSAVNAARENLGASAKNLIGDTKNSPAYQAVLLAINAAVGFWNVVGYVTQCGGNANGQKSTSSTTIFNNEPGYRSTSITCSLNGHMPGYYGPMSIENFKKLNEAYQILQTALKNGLPALKENNGTVNVTYSYTCSGEGNDNCSLQTTGVTNQNNGTKTETQTIDGKSVTTTISSKVVDSQ
# Key:
# Experiment in all cases: glycan array binding signal (z-score within array); higher = stronger binding
# Details in all cases: glycan notation: IUPAC condensed, linker removed
# GalNAc6S(b1-4)GlcNAc = molecular target: GalNAc6S(b1-4)GlcNAc
# Method in brief: (§1)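 Arrays were curated from the Consortium for Functional Glycomics database, 3228 in total, and kept only where the protein sequence was available. Binding is expressed as a within-array Z-score. This score was averaged across arrays of the same protein sequence at different concentrations or buffers and across linkers, and negative values can be read as non-binding.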
# [1] = molecular target: Glc(a1-4)Glc(a1-4)Glc(a1-4)Glc
# Method in brief: as §1
# [2] = molecular target: Glc(a1-6)Glc(a1-6)Glc(a1-6)Glc
# Method in brief: as §1
# GlcA(b1-6)Gal = molecular target: GlcA(b1-6)Gal
# Method in brief: as §1
# [3] = molecular target: GlcNAc(b1-2)[GlcNAc(b1-4)]Man(a1-3)[GlcNAc(b1-4)][GlcNAc(b1-2)[GlcNAc(b1-6)]Man(a1-6)]Man(b1-4)GlcNAc(b1-4)[Fuc(a1-6)]GlcNAc
# Method in brief: as §1
# [4] = molecular target: GlcNAc(b1-3)Gal(b1-4)GlcNAc(b1-2)Man(a1-3)[GlcNAc(b1-3)Gal(b1-4)GlcNAc(b1-2)Man(a1-6)]Man(b1-4)GlcNAc(b1-4)GlcNAc
# Method in brief: as §1
# [5] = molecular target: GlcNAc(b1-3)Gal(b1-4)GlcNAc(b1-3)Gal(b1-4)GlcNAc(b1-2)Man(a1-3)[GlcNAc(b1-3)Gal(b1-4)GlcNAc(b1-3)Gal(b1-4)GlcNAc(b1-2)Man(a1-6)]Man(b1-4)GlcNAc(b1-4)GlcNAc
# Method in brief: as §1
# [6] = molecular target: GlcNAc(b1-3)Gal(b1-4)GlcNAc(b1-3)Gal(b1-4)GlcNAc(b1-2)[GlcNAc(b1-3)Gal(b1-4)GlcNAc(b1-3)Gal(b1-4)GlcNAc(b1-6)]Man(a1-6)[GlcNAc(b1-3)Gal(b1-4)GlcNAc(b1-3)Gal(b1-4)GlcNAc(b1-2)Man(a1-3)]Man(b1-4)GlcNAc(b1-4)[Fuc(a1-6)]GlcNAc
# Method in brief: as §1
# [7] = molecular target: GlcNAc(b1-3)Gal(b1-4)GlcNAc(b1-3)Gal(b1-4)GlcNAc(b1-3)Gal(b1-4)GlcNAc(b1-2)Man(a1-3)[GlcNAc(b1-3)Gal(b1-4)GlcNAc(b1-3)Gal(b1-4)GlcNAc(b1-3)Gal(b1-4)GlcNAc(b1-2)Man(a1-6)]Man(b1-4)GlcNAc(b1-4)[Fuc(a1-6)]GlcNAc
# Method in brief: as §1
# [8] = molecular target: GlcNAc(b1-3)Gal(b1-4)GlcNAc(b1-3)Gal(b1-4)GlcNAc(b1-3)Gal(b1-4)GlcNAc(b1-2)[GlcNAc(b1-3)Gal(b1-4)GlcNAc(b1-3)Gal(b1-4)GlcNAc(b1-3)Gal(b1-4)GlcNAc(b1-6)]Man(a1-6)[GlcNAc(b1-3)Gal(b1-4)GlcNAc(b1-3)Gal(b1-4)GlcNAc(b1-3)Gal(b1-4)GlcNAc(b1-2)Man(a1-3)]Man(b1-4)GlcNAc(b1-4)[Fuc(a1-6)]GlcNAc
# Method in brief: as §1
# [9] = molecular target: Man(a1-2)Man(a1-6)[Man(a1-3)]Man(a1-6)[Man(a1-2)Man(a1-2)Man(a1-3)]Man
# Method in brief: as §1
# [10] = molecular target: Neu5Ac(a2-3)Gal(b1-3)[Fuc(a1-4)]GlcNAc(b1-3)Gal(b1-4)[Fuc(a1-3)]GlcNAc
# Method in brief: as §1
# [11] = molecular target: Neu5Ac(a2-3)Gal(b1-3)[Neu5Ac(a2-6)]GalNAc
# Method in brief: as §1
# [12] = molecular target: Neu5Ac(a2-3)Gal(b1-4)GlcNAc(b1-2)Man(a1-3)[GlcNAc(b1-2)Man(b1-4)GlcNAc(b1-2)Man(a1-6)]Man(b1-4)GlcNAc(b1-4)GlcNAc
# Method in brief: as §1
# [13] = molecular target: Neu5Ac(a2-3)Gal(b1-4)GlcNAc(b1-3)Gal(b1-4)GlcNAc
# Method in brief: as §1
# [14] = molecular target: Neu5Ac(a2-3)Gal(b1-4)GlcNAc(b1-3)Gal(b1-4)GlcNAc(b1-3)Gal(b1-4)GlcNAc(b1-2)Man(a1-3)[Neu5Ac(a2-3)Gal(b1-4)GlcNAc(b1-3)Gal(b1-4)GlcNAc(b1-3)Gal(b1-4)GlcNAc(b1-2)Man(a1-6)]GalNAc
# Method in brief: as §1
# [15] = molecular target: Neu5Ac(a2-3)Gal(b1-4)GlcNAc(b1-6)[Gal(b1-3)]GalNAc
# Method in brief: as §1
# [16] = molecular target: Neu5Ac(a2-3)Gal(b1-4)[Fuc(a1-3)]GlcNAc(b1-3)GalNAc
# Method in brief: as §1
# [17] = molecular target: Neu5Ac(a2-3)[GalNAc(b1-4)]Gal(b1-4)GlcNAc
# Method in brief: as §1
# [18] = molecular target: Neu5Ac(a2-6)Gal(b1-4)GlcNAc(b1-2)Man(a1-3)[GlcNAc(b1-2)Man(b1-4)GlcNAc(b1-2)Man(a1-6)]Man(b1-4)GlcNAc(b1-4)GlcNAc
# Method in brief: as §1
# [19] = molecular target: Neu5Ac(a2-6)Gal(b1-4)GlcNAc(b1-2)Man(a1-3)[Neu5Ac(a2-6)Gal(b1-4)GlcNAc(b1-2)Man(a1-6)]Man(b1-4)GlcNAc(b1-4)GlcNAc
# Method in brief: as §1
# [20] = molecular target: Neu5Ac(a2-6)Gal(b1-4)GlcNAc(b1-2)Man(a1-3)[Neu5Ac(a2-6)Gal(b1-4)GlcNAc(b1-2)Man(a1-6)]Man(b1-4)GlcNAc(b1-4)[Fuc(a1-6)]GlcNAc
# Method in brief: as §1
# [21] = molecular target: Neu5Ac(a2-6)Gal(b1-4)GlcNAc(b1-3)Gal(b1-4)GlcNAc(b1-3)Gal(b1-4)GlcNAc(b1-2)Man(a1-3)[Neu5Ac(a2-6)Gal(b1-4)GlcNAc(b1-3)Gal(b1-4)GlcNAc(b1-3)Gal(b1-4)GlcNAc(b1-2)Man(a1-6)]GalNAc
# Method in brief: as §1
# [22] = molecular target: Neu5Ac(a2-6)GalNAc(b1-4)GlcNAc6S
# Method in brief: as §1
# [23] = molecular target: Neu5Ac(a2-8)Neu5Ac(a2-8)Neu5Ac(a2-3)[Gal(b1-3)GalNAc(b1-4)]Gal(b1-4)Glc
# Method in brief: as §1
# [24] = molecular target: Neu5Ac9Ac(a2-6)Gal(b1-4)GlcNAc
# Method in brief: as §1
binder,measurement,setting,value
B1,glycan array binding signal (z-score),GalNAc6S(b1-4)GlcNAc,-0.764
same,glycan array binding signal (z-score),[1],0.344
same,glycan array binding signal (z-score),[2],0.59
same,glycan array binding signal (z-score),GlcA(b1-6)Gal,-0.267
same,glycan array binding signal (z-score),[3],-0.373
same,glycan array binding signal (z-score),[4],0.363
same,glycan array binding signal (z-score),[5],4.69
same,glycan array binding signal (z-score),[6],3.66
same,glycan array binding signal (z-score),[7],2.94
same,glycan array binding signal (z-score),[8],2.92
same,glycan array binding signal (z-score),[9],-0.83
same,glycan array binding signal (z-score),[10],0.749
same,glycan array binding signal (z-score),[11],0.266
same,glycan array binding signal (z-score),[12],-1.52
same,glycan array binding signal (z-score),[13],-0.291
same,glycan array binding signal (z-score),[14],9.34
same,glycan array binding signal (z-score),[15],1.93
same,glycan array binding signal (z-score),[16],0.626
same,glycan array binding signal (z-score),[17],-0.627
same,glycan array binding signal (z-score),[18],-0.829
same,glycan array binding signal (z-score),[19],-0.571
same,glycan array binding signal (z-score),[20],1.19
same,glycan array binding signal (z-score),[21],5.39
same,glycan array binding signal (z-score),[22],-0.637
same,glycan array binding signal (z-score),[23],0.344
same,glycan array binding signal (z-score),[24],-0.224
